Test results as given in PubChem BioAssay AID2384 (Southern Research Specialized Biocontainment Screening …, 2010).
Screen size: about 2,300 compounds; about 1,100 (48%) were called active. The set was probably picked from earlier hits. The list shows a part of the results. Results with a measured potency or affinity are listed apart. Values without a mark were called inactive. How the calls were made is not given here.

test: inhibitors in S. typhi counter-screen strain, dose response, counter-screen for PhoP regulon inhibitor project, fluorescence, 4 h (AID 2384); details: S. typhi GFP reporter counter-screen; series mostly up to 150 µM; inhibition: at the top concentration

SMILES | inhibition [%]
Cc1c(C(=O)O)oc2c3c(ccc12)OCCO3 | 37
Cc1ccnc(NS(=O)(=O)c2ccc(N=CC3=C(O)CC(C)(C)CC3=O)cc2)n1 | -5.31
N#Cc1nc(Cc2cccc3ccccc23)oc1NCCCN1CCOCC1 | 33.6
N#Cc1nc(Cc2ccccc2)oc1NCCN1CCOCC1 | 5.87
CCCNC(=O)COc1ncnc2sc(C)c(C)c12 | -23.9
COc1ccc(-n2cnc3c(sc4nc(N5CCOCC5)c5c(c43)CCCC5)c2=O)cc1 | -10.8
Cc1cc(=O)oc2c(CN(C)Cc3ccccc3)c(O)ccc12 | 8.32
CC(C)(C)NC(=O)c1ccc2c3c(cccc13)CC2 | 11.2
Cc1ccc(C(=O)N2C(=S)C(c3ccc(F)cc3)=NC23CCN(C)CC3)cc1 | 39.8
COC(=O)c1ccc(C)c(NC(=O)CN2C(=O)c3ccccc3S2(=O)=O)c1 | -9.18
CC(C)(C)Nc1nc(-c2ccccn2)nc2ccccc12 | 30.1
COC(=O)c1ccccc1NC(=O)CSc1ncn[nH]1 | 4.44
O=C1Nc2ccccc2C1=Nc1ccc(S(=O)(=O)Nc2nccs2)cc1 | -49.4
CCc1nc(C)ccc1OCC(=O)NCCCN(C)C | 16.7
Cc1ccc(-c2nc(C(=O)NCCCN(C)C)cc3c2[nH]c2ccccc23)cc1 | 32.1
Oc1ccc(C=Nc2ccc3ncccc3c2)c(O)c1 | 26.2
Cc1ccc(C2CC(=O)NC(SCCC(C)C)=C2C#N)cc1 (stereo unspecified) | -19.8
C=CCN1C(=O)C(O)(CC(=O)c2c(C)n[nH]c2C)c2cc(Br)ccc21 (stereo unspecified) | 7.21
Cc1cc[n+](CC(=O)c2ccc(NC(=O)c3ccccc3)cc2)cc1 | 29.7
CCc1ccc2c(c1)CCCN2C(=O)c1ccccc1C(=O)O | -19
COc1ccc2c(c1)cc1n2CCN=C1N | 23
COc1c(N2CCN(C(=S)NCc3ccccc3)C(C)C2)c(F)cc2c(=O)c(C(=O)O)cn(C3CC3)c12 (stereo unspecified) | 20.9
CCCC(=O)c1c(NC)cc(C)oc1=O | 26.1
Cc1c(-c2ccccc2)[n+](=O)c2c(n1[O-])CCCC2 | 14.9

SMILES | inhibition [%]
O=C(Nc1ccc(F)cc1)C1CCC(CNc2c(N3CCCCC3)c(=O)c2=O)CC1 (stereo unspecified) | -9.7
Nc1nc(N2CCN(c3ccccn3)CC2)nc2ccccc12 | 3.48
Cc1ccc(Cn2c(=N)c(C(=O)NCCN3CCOCC3)cc3c(=O)n4ccccc4nc32)cc1 | 16.7
CCOc1ccccc1NC(=O)CSc1nc(N)c(C#N)cc1C#N | 4.14
CN1CCc2nc(SCC(=O)Nc3cccc(F)c3)c(C#N)c(-c3cccs3)c2C1 | -20.1
COCCn1c(SCC(=O)Nc2nnc(C)s2)nnc1-c1c[nH]c2ccccc12 | 15.5
N#CCCn1ncc2ccccc21 | -3.13
C=CCOC(=O)C1=C(C)NC2(O)c3ccccc3C(=O)C12O (stereo unspecified) | -19.4
COC(=O)c1ccc(Cn2cnc3ccccc3c2=O)cc1 | 16.1
N#C/C(=C\c1ccc[nH]1)C(=O)NC1CC1 | 4.86
O=c1c2ccccc2nc2n1CCc1c-2[nH]c2ccccc12 | 2.11
CC1(C)Oc2ccc3ccc(=O)oc3c2/C(=C/NCCN/C=C2\C(=O)C(C)(C)Oc3ccc4ccc(=O)oc4c32)C1=O | 0.81
Cn1nnnc1SCC(=O)Nc1ccccc1-c1ccccc1 | 8.28
CC1CCN(C(=O)CSc2nnc(Cc3cc(=O)[nH]c(=O)[nH]3)n2-c2ccc(Cl)cc2)CC1 | -0.09
CCOC(=O)N1CCC(=NNc2ccnc3cc(Cl)ccc23)CC1 | 39.4
Cn1c(CCN2CCN(c3ccccn3)CC2)nc2cc(NC(=O)COc3ccccc3)ccc21 | 13.6
O=C(c1ccc2c(c1)[nH]c(=S)n1c3ccccc3nc21)N1CCN(c2cccc(Cl)c2)CC1 | 18.8
COC(=O)CC1C(=O)NCCN1C(=O)CSc1nc2ccc([N+](=O)[O-])cc2s1 (stereo unspecified) | 16.1
Cn1cnnc1SCC(=O)Nc1ccc2nc(SCc3ccccc3)sc2c1 | 13.9
C(=N\Nc1nc2ccccc2[nH]1)/c1ccc2ncccc2c1 | -2.51
O=C(CSc1ccccn1)N/N=C/c1c[nH]c2ccccc12 | 35.6
CCN1C(=O)N/C(=C/c2cc(C)n(Cc3ccccc3)c2C)C1=O | -15.1
Cc1cccc(OCC(=O)Nc2nonc2NC(=O)COc2cccc(C)c2)c1 | 13.2
CC(=O)Nc1ccc(NC(=O)CSc2ccc(-c3ccco3)nn2)cc1 | 1.22

SMILES | inhibition [%]
O=C(c1cc2c(s1)-c1ccccc1S(=O)(=O)C2)N1CCN(Cc2ccccc2)CC1 | 0.12
CN1CCN(c2ccccc2NC(=O)c2sc3ccccc3c2Cl)CC1 | -21.8
Cc1cc(C=O)c(O)cc1O | 36.2
O=C(NCc1ccccc1)c1ccc(CNc2c(N3CCCC3)c(=O)c2=O)cc1 | -5.91
COc1ccc(NC(=O)Cn2c(=O)oc3cc(S(=O)(=O)N4CCCC4)ccc32)c(OC)c1 | -15.4
NC1=NC2(CCCCC2)n2c(nc3ccccc32)N1 | 34.6
CCOC(=O)c1cnn2c1[nH]c(=O)c1ccccc12 | -7.64
NC1=NC(c2cccc(O)c2)n2c(nc3ccccc32)N1 (stereo unspecified) | -22.2
NC(=O)c1cc(S(=O)(=O)Nc2cccc(F)c2)co1 | 7.62
COC(=O)c1cc2nc(-c3ccccc3)cc(C)n2n1 | 1.02
CNc1ccc(SC#N)cc1 | 2.34
CCOC(=O)Cc1nn(C)c(=O)c2ccccc12 | -3.49
O=S1(=O)CC=C(CSc2nc3ccccc3[nH]2)C1 | -15.2
CC(=O)N1CSCC1C(=O)N1CCN(c2ccc(N3CCOCC3)nn2)CC1 (stereo unspecified) | -16.5
CCOC(=O)C(NC(C)=O)(Nc1cccc(F)c1)C(F)(F)F (stereo unspecified) | -29.5
O=C(NC1(C(F)(F)F)C(=O)Nc2c1c(=O)[nH]c(=O)n2-c1ccccc1)c1ccncc1 (stereo unspecified) | -4
C=CCn1c(C)c(C(C)=O)c(N2CCCC2)nc1=S | 11.6
NC(=O)CN1N=C(c2cc(Cl)sc2Cl)CSC1=O | 14.5
COCCN1CC(=O)N2C(c3cccc(OC)c3)c3[nH]c4ccccc4c3C[C@H]2C1=O (stereo partly specified) | -10.6
N=c1c(C(=O)NCC2CCCO2)cc2c(=O)n3ccccc3nc2n1Cc1ccc(Cl)cc1 (stereo unspecified) | 24.5
COc1ccc(C)cc1NC(=O)C1CCN(S(=O)(=O)c2c(C)noc2C)CC1 | 8.55
CCOc1ccccc1-c1cc(-c2ccccc2)nc2c1c(=O)n(C)c(=O)n2C | 2.64
COc1cccc(C(c2c(C)[nH]n(-c3ccccc3)c2=O)c2c(C)[nH]n(-c3ccccc3)c2=O)c1O | 14.5
